Compound activity as filed in PubChem BioAssay.
BoNT-F LC inh: blocks Botulinum neurotoxin F light chain protease. Multiplex microsphere protease cleavage assay, flow cytometry. inhibition, % at 10 µM. 0.22% of 360,000 active. AID 588497; in the data active = inhibition above about 35%, passing the limit was not always enough; inconclusive = no clear call, values can overlap the other calls; also: plate controls were buffer without enzyme for full effect and enzyme alone for no effect
Anthrax LF prot: inhibitors of Bacillus anthracis lethal factor protease; inhibition, % at 10 µM; multiplex microsphere protease cleavage assay, LF; 0.12% of 360,000 active; AID 588501; P15917; also: plate controls were buffer without enzyme for full effect and enzyme alone for no effect
Target sequence (P15917 whole entry, looked up): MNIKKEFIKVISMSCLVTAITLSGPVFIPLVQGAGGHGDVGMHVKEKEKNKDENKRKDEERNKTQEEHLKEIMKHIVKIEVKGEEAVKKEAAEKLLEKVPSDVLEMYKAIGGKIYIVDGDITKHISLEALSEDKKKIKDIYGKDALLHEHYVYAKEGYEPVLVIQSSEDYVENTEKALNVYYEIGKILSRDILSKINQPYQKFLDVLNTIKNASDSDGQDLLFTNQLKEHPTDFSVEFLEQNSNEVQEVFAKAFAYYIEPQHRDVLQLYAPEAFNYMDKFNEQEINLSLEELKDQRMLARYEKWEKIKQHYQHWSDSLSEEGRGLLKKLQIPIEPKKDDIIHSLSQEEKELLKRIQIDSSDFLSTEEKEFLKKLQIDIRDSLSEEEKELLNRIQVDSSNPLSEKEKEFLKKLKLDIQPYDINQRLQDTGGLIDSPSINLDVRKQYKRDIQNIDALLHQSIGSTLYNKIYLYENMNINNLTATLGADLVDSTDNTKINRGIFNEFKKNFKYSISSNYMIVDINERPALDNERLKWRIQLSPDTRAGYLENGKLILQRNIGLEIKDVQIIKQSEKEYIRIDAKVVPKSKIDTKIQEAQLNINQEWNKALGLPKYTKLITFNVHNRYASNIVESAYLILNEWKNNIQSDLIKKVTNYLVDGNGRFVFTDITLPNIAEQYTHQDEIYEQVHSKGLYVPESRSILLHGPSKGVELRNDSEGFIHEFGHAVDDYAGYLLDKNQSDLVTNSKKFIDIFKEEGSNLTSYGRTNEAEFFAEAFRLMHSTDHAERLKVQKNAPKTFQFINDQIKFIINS
MazEF act: activators of E. coli MazEF toxin-antitoxin RNase; P0AE70; FAM/BHQ RNA-DNA oligo cleavage fluorescence, 5 h; activation, % at 20 µM; 0.32% of 350,000 active; AID 504720; in the data active = activation above about 50%
Autofluor counter: counter-screen for toxin protease inhibitors: compound fluorescence; 3.1% of 360,000 active; fluorescence intensity (test concentration not listed); compound autofluorescence counterscreen, microsphere flow cytometry; active compounds read high; in the data active = fluorescence intensity above about 16000; inconclusive = no clear call, values can overlap the other calls
BoNT A protease: inhibitors of Botulinum neurotoxin A light chain protease | inhibition, % at 10 µM | multiplex microsphere protease substrate cleavage, flow cytometry | 0.17% of 360,000 active; also: plate controls were buffer without enzyme for full effect and enzyme alone for no effect
An asterisk follows results filed as active; ? = inconclusive; . = no result given. Most compounds without a hit are left out; they make up all but 3.6% or so of the library. Rule as the data show it, unless noted: active = inhibition above about 30%; inconclusive = no clear call, values can overlap the other calls; inactive = below that.

SMILES	BoNT-F LC inh	Anthrax LF prot	MazEF act	Autofluor counter	BoNT A protease
Cc1cc(NC(=O)c2c([N+](=O)[O-])c(C)nn2C)no1	-19.3	2.5	-0.4	4859	-0.6
Cc1ccc(/C=N/NC(=O)c2cc(-c3ccncc3)nc3ccccc23)o1	5.4	0.5	-0.2	4270	1.4
Cc1nc(Nc2cc(F)ccc2C)c2nnn(Cc3ccccc3)c2n1	?	8.4	6.0	3676	-1.7
CC(=O)c1ccc(S(=O)(=O)N2CCN(C(=O)c3ccc(COc4ccccc4)o3)CC2)cc1	5.2	-3.6	5.1	?	1.1
O=C(CC1C(=O)NCCN1C(=O)Nc1ccccc1)Nc1ccc2c(c1)OCCO2 (centres undefined)	-5.2	-3.1	-5.9	16409*	-0.5
Cc1ccc(/C=C(\C#N)C(=O)Nc2c(C)cccc2C)s1	-2.6	-3.2	9.5	13765	-1.1
CCS(=O)(=O)Nc1c(C)n(C)n(-c2ccccc2)c1=O	-1.0	1.3	3.3	8366	-0.3
Cc1ccc(C)c(NC(=O)CN(C)C(=O)C2=NNC(=O)CC2)c1	3.8	-2.9	2.7	8647	1.1
COC(=O)N/N=C/c1cc(C)n(-c2ccc(Br)cc2)c1C	?	30.8*	-0.2	4534	-2.3
CCn1c(SCC#N)nc2c(c1=O)C1(CCCC1)Cc1ccccc1-2	-7.1	-0.5	-5.3	24128*	-1.7
COc1ccc(OC)c(CCNC(=O)CS(=O)(=O)Cc2nc(-c3ccc(C)cc3)oc2C)c1	-5.3	-0.7	7.2	23969*	-2.8
c1ccc(C2=Nn3c(nnc3-c3cccnc3)SC2)cc1	7.0	1.0	-3.8	22262*	4.5
CN(C)c1ccc2nc3ccc(=[N+](C)C)cc-3sc2c1	-24.8	7.1	-4.4	2168	31.5*
CCCCOC(=O)C1=C(C)Nc2ncnn2C1c1cc(OC)c(OC)cc1OC (centres undefined)	-1.1	-0.9	0.2	23316*	-0.1
CCOc1ccc(S(=O)(=O)N2CCC(C(=O)OC(C)C(=O)NC3CCCCC3C)CC2)cc1 (centres undefined)	1.3	1.5	7.9	8819	1.4
CCN(CC)c1nc2ccccc2nc1-n1nc(C)cc1C	0.2	-1.8	-0.2	24280*	?
COc1ccc(CC(C(=O)Nc2cc(C)ccc2C)/C(N)=N/O)cc1 (centres undefined)	-0.9	-1.9	12.1	16939*	-0.8
O=C(c1ccccc1)c1ccc(OCC(O)CN2CCN(S(=O)(=O)N3CCCCC3)CC2)cc1 (centres undefined)	1.6	-0.4	6.0	23589*	0.5
COC(CNC(=O)c1ccc2c(c1)nc(C)n2-c1ccc(F)c(F)c1)OC	4.6	-2.0	4.9	22581*	1.2
O=C(c1cnn2c(C(F)F)cc(-c3ccccc3)nc12)N1CCOCC1	4.1	-2.1	2.8	21284*	3.1
COc1ccccc1N1C(=O)S/C(=C\c2ccc(C)s2)C1=O	.	.	21.8	.	.
CCOC(=O)C(C)NC(=O)CCc1nnc2ccc(N3CCC(C)CC3)nn12 (centres undefined)	37.2*	-0.9	-5.9	4017	1.8
Cc1cc2c3c(c1)C1(SCC(=O)N1c1ccc(F)cc1)C(=O)N3C(C)(C)CC2C (centres undefined)	-10.0	-3.8	3.9	18092*	-8.0
C=CCNC(=S)N1CCN(Cc2ccc3c(c2)OCO3)CC1	?	1.9	10.9	4626	-2.2
Cc1cccc(-c2noc(CCC(=O)N3CCN(c4cc(C)ccc4C)CC3)n2)c1	-1.9	-0.3	5.6	3651	-0.1
SMILES	BoNT-F LC inh	Anthrax LF prot	MazEF act	Autofluor counter	BoNT A protease
CCn1c(NCc2ccco2)nc2ccccc21	-4.3	-0.9	2.6	4593	0.0
O=C(Nc1ccc(N2CCN(C(=O)c3cccs3)CC2)cc1)c1ccc(F)cc1	-16.1	-3.1	-8.8	2949	-0.7
Cc1ccc2[nH]cc(CCNC(=O)CN3C(=O)c4ccccc4C3=O)c2c1	-1.3	0.2	1.1	2612	-0.4
Cn1c(-c2ccc3c(c2)OCO3)cnc1NC(=O)CCC(=O)NCCc1ccccc1	0.1	-2.0	4.6	22472*	1.1
COc1ccccc1-c1nnc(Sc2nc([N+](=O)[O-])nn2C)o1	0.2	-3.1	-3.5	16481*	-0.4
COc1ccc(C2OC(=O)Cc3cc(OC)c(OC)cc32)cc1 (centres undefined)	-4.9	1.1	-4.1	4836	-1.2
CCOC(=O)c1ccc(NC(=O)Nc2c(C)n(C)n(-c3ccccc3)c2=O)cc1	3.2	-1.7	6.4	5938	0.5
C[C@@H]1CN([C@H](C)CO)C(=O)CCCn2nncc2CO[C@H]1CN(C)C(=O)Nc1ccc(N2CCN(C)CC2)cc1	-7.9	-3.6	-17.9	3914	-0.3
O=C(NCCc1c[nH]c2ccccc12)/C(=C\c1cccs1)NC(=O)c1ccccc1	-6.4	1.1	1.5	2605	-0.2
Cc1ccc(Sc2nc(-c3ccccc3)nnc2C(F)(F)F)cc1	-7.4	-3.1	-0.3	11180	-1.5
O=S(=O)(c1ccc(Br)s1)n1cccn1	1.0	-0.8	3.6	20761*	?
CCn1c(SCC(=O)Nc2cc(C)on2)nc2c1c(=O)n(C)c(=O)n2C	-2.6	-2.2	4.1	24541*	?
Cc1ccc(-n2c(C)cc(/C=N/NC(=O)c3ccncc3)c2C)c(C)c1	-1.3	-4.0	0.8	22871*	0.4
CCN(CC)S(=O)(=O)N1CCC(C(=O)NC2CCCc3ccccc32)CC1 (centres undefined)	5.6	0.5	-6.6	20617*	4.6
Cn1ccsc1=NC(=O)c1ccc(S(C)(=O)=O)c([N+](=O)[O-])c1	-3.0	-1.7	2.6	6039	1.8
c1ccc(N/N=C(\Cc2nc3ccccc3[nH]2)c2ccccc2)cc1	-13.1	-4.7	22.3	2144	-0.6
Cc1cccc(N2CCN(C(=O)c3cc4cc(F)ccc4[nH]3)CC2)c1C	11.7	2.1	-5.9	3734	-0.1
CCSc1nnc(C(N)Cc2ccccc2)o1 (centres undefined)	-1.6	5.1	-0.9	3369	-0.4
Cc1ccc(S(=O)(=O)NCCC(=O)NCc2ccccc2)cc1	3.6	-7.2	-0.1	21858*	3.8
COC(=O)c1ccc(-c2n[nH]c(=O)c3ccccc23)cc1	2.5	-0.7	0.4	19671*	?
Cn1c(=O)n(-c2cccc(Cl)c2)c(=O)c2c3c(sc21)COC(C)(C)C3	-5.0	-1.1	4.0	17764*	-3.0
CN(C)c1ccc2nc3ccc(=O)cc-3sc2c1	-3.4	-2.0	-2.7	2898	3.9
O=C(c1ccc(Br)cc1)C1CCc2occc2C1=O (centres undefined)	3.1	0.5	-6.7	22206*	1.0
O=C(Nc1cccnc1)Nc1ccccc1Cl	-0.9	-2.7	2.0	5339	0.5
CCOC(=O)c1ccc(N2C(=O)CC(N3CCCC(C)C3)C2=O)cc1 (centres undefined)	-7.9	-1.0	-1.1	25079*	-4.9
CC(=O)Nc1ccc(S(=O)(=O)N(C)c2ccc(OCCOc3ccccc3F)cc2)cc1	-7.1	-2.5	-21.7	6783	-3.2
COc1ccc(NC(=O)N(C)C[C@H]2OCc3cn(nn3)CCCC(=O)N([C@@H](C)CO)C[C@@H]2C)cc1	0.4	-5.3	6.1	3611	-0.1
Cn1ncc2c(N3CCN(c4ccc(Cl)c(Cl)c4)CC3)ncnc21	-0.2	-2.7	0.4	4188	-0.7
